3T3 cytotox = Cytotoxic Profiling in NIH 3T3 Cell Line of Diverse Libraries Using Quantitative High-Throughput Screening | NIH 3T3 viability, CellTiter-Glo ATP luminescence, 48-72 h | Potency, µM (highest dose often 96.7 µM), usual class: inhibitors | 4.3% of 94,000 active; further: nearly all actives have a fitted effect of over 55% in size
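NIH 3T3 cells at 400 cells/well received 23 nL of compound by pintool and were incubated 48 or 72 h at 37 °C. Viability was read as ATP-coupled CellTiter-Glo luminescence.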
HEK293 tox = Cytotoxic Profiling in HEK 293 Cell Line of Diverse Libraries Using Quantitative High-Throughput Screening; Potency, µM (titrated, usually from 115 µM), usual class: inhibitors; 6.6% of 94,000 active; HEK 293 viability, ATP luminescence (CellTiter-Glo), 48-72 h; further: nearly all actives have a fitted effect of over 60% in size
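250 HEK 293 cells/well; compound by pintool; incubated 48 or 72 hr at 37 degree Celsius; CellTiter-Glo added, 10 min RT, luminescence imaged.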
FLuc inh = Firefly luciferase inhibition profiling of diverse chemical library using quantitative high-throughput screening; Potency, µM (top dose mostly 115 µM), hits mostly inhibitors; 2.5% of 76,000 active; purified P. pyralis luciferase, luminescence, biochemical; AID 1347043, 2019; further: nearly all actives have a fitted effect of over 65% in size
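FLuc 10nM, D-luciferin 10uM, ATP 10uM, Mg acetate 10mM, Tris acetate pH 7.5, Tween/BSA; cpd qHTS; enzyme added last; CCD luminescence.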
NPR1 antag = Natriuretic polypeptide receptor (hNpr1) antagonism - Primary qHTS; Atrial natriuretic peptide receptor 1 (Homo sapiens), P16066; HEK293 hNpr1 GloSensor cGMP, ANP-stimulated luminescence; Potency, µM (titrated, usually from 46.3 µM), most hits filed as inhibitors; 1.6% of 76,000 active; AID 1347048, 2019; calls by dose curve; further: nearly all actives have a fitted effect of over 60% in size
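HEK293 cells stably expressing human Npr1 and cGMP GloSensor pGS-40F, loaded 2 h with 2% GloSensor reagent, given compound 30 min at room temperature. Luminescence read before and 20 min after 0.1 nM hNppA.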
Npr1 antag conf = Natriuretic polypeptide receptor (hNpr1) antagonism - Confirmation | shares compounds with NPR1 antag | HEK293 hNpr1 cGMP GloSensor luminescence, ANP-stimulated | Potency, µM (titrated, usually from 57.6 µM), hits mostly inhibitors | 76% of 1,400 active | AID 1347044, 2019; calls by dose curve; further: nearly all actives have a fitted effect of over 70% in size
NPR2 antag = Natriuretic polypeptide receptor (hNpr2) antagonism - Subtype selectivity assay | shares compounds with NPR1 antag | HEK293 hNpr2 GloSensor cGMP luminescence, CNP-stimulated | Potency, µM (doses to about 57.6 µM), usual class: inhibitors | 67% of 1,400 active | AID 1347046, 2019; calls by dose curve; further: nearly all actives have a fitted effect of over 70% in size
FLuc inh counter = Natriuretic polypeptide receptor (hNpr1) antagonism - Confirmation firefly luciferase (FLuc) inhibition counterscreen; 0.7% of 1,400 active; AID 1347047, 2019; Potency, µM (series often up to 57.6 µM), usual class: inhibitors; shares compounds with NPR1 antag; purified FLuc enzyme, luminescence, Km substrate
GloSensor ctrl = Natriuretic polypeptide receptor (hNpr1) antagonism - Counterscreen GloSensor control cell line; shares compounds with NPR1 antag; HEK293 GloSensor cGMP, SNP-stimulated, luminescence; Potency, µM (titrated, usually from 57.6 µM), most hits filed as inhibitors; 69% of 1,400 active; calls by dose curve; further: nearly all actives have a fitted effect of over 70% in size
Numbers stand for hits; – = inactive; ? = inconclusive; · = no result given. In the library only some 11% were active in any assay of this set; here they are far more common. Unless noted, the call rests on the fitted dose curve; in most records, active means well fitted curve in the direction sought with a large enough effect; inconclusive means small, poorly fitted or top-dose-only effect, or another doubt; inactive means no such curve, though single readings can be large; an effect the other way counts as inactive or inconclusive.

SMILES | 3T3 cytotox | HEK293 tox | FLuc inh | NPR1 antag | Npr1 antag conf | NPR2 antag | FLuc inh counter | GloSensor ctrl
CN(C)c1cccc(-c2cnc(NC(=O)C3(c4ccccc4)CC3)c3c2CCO3)c1 | ? | ? | – | – | · | · | · | ·
CC(=O)Nc1ccc(S(=O)(=O)N[C@H]2CO[C@H]3[C@@H]2OC[C@H]3OC(=O)Nc2ccc(Oc3ccccc3)cc2)cc1 | ? | ? | – | 11µM | 12µM | 17µM | ? | 12µM
COc1ccc(NC(=O)c2cc3n(n2)CC(c2ccc4c(c2)OCO4)OC3)cc1OC (centres undefined) | – | ? | – | – | · | · | · | ·
COc1ccccc1-c1ccc(C(=O)N2CCC(C(=O)NCC3CC3)CC2)cc1 | – | ? | · | · | · | · | · | ·
CCn1nccc1C(=O)N1CCC(CCOc2ccc(F)cc2)C1 (centres undefined) | ? | 35µM | – | 13µM | 22µM | 24µM | – | 24µM
Oc1ccc(-c2nc(C3CC3)nc3c2CCN(Cc2ccc(C(F)(F)F)cc2)CC3)cc1 | ? | ? | – | – | · | · | · | ·
O=C1NCc2ccccc2CC12CCCN(CC1CC=CCC1)C2 (centres undefined) | – | – | · | · | – | – | – | –
CCC(C(=O)N1CCN(c2cc(-c3cccs3)[nH]n2)CC1)c1ccccc1 (centres undefined) | ? | ? | – | – | · | · | · | ·
CC[C@@H]1[C@@H](NC(=O)C2(c3ccc(S(C)(=O)=O)cc3)CCC2)[C@@H]2CCO[C@H]12 | – | – | – | – | · | · | · | ·
OCC1(CCOc2ccccc2)CCCN(c2ncnc3sccc23)C1 (centres undefined) | ? | ? | – | 1.8µM | 2.7µM | 3.9µM | – | 2.2µM
O=C(NC1CCN(c2cc(-c3ccc(Cl)cc3)[nH]n2)C1)c1ccc2cc[nH]c2c1 (centres undefined) | ? | ? | – | – | · | · | · | ·
FC(F)(F)c1ccc(O[C@H]2COCCN(c3nc4ccccc4o3)C2)nc1 | ? | 100µM | – | 35µM | 40µM | 35µM | – | 35µM
O=C(c1ccc(F)cc1Cl)N1CCC(Cc2nc(-c3ccc(F)cc3)no2)CC1 | ? | 31.6µM | – | 3.16µM | 3.06µM | 3.06µM | – | 3.06µM
COC(=O)CNC(=O)C1CCCN(Cc2cccc(-c3ccc(F)cc3F)c2)C1 (centres undefined) | ? | – | · | · | · | · | · | ·
O=C(N[C@H]1CCN2C(=O)c3cc(-c4cccs4)ccc3NC(=O)[C@H]12)C1CCCC1 | ? | – | ? | – | · | · | · | ·
COc1cc2cc(CN3CCC[C@H]3CO)c(-c3cccc(Cl)c3)nc2cc1OC | ? | ? | ? | – | · | · | · | ·
O=C(NCc1ccc(N2CCCC2)cc1)C1CCCN(c2cnn(Cc3ccccc3)c(=O)c2)C1 (centres undefined) | ? | ? | – | ? | ? | ? | – | ?
COc1cccc(-c2cc(C3CCN(C(=O)c4ccccc4Br)CC3)[nH]n2)c1 | ? | 28µM | – | 18µM | 24µM | 24µM | – | 22µM
COc1ccc(OC)c(CNC(=O)c2cccc3c2CCN3C(=O)c2ccc(F)cc2)c1 | ? | ? | – | ? | ? | ? | – | ?
O=C(Nc1ccc(F)cc1)c1cc2n(n1)CC(c1ccc(Br)cc1)OC2 (centres undefined) | ? | ? | – | 11µM | ? | ? | – | ?
CCCCn1c(=O)c(C(=O)N2CCN(C(=O)Nc3ccccc3)CC2)nc2cccnc21 | – | – | · | · | · | · | · | ·
OCc1ccc(CN2CCC[C@H]2c2nc(-c3ccc(N4CCOCC4)nc3)no2)o1 | – | ? | – | – | · | · | · | ·
CC(C)N1CCC(F)(c2nc(-c3ccccc3)no2)CC1 | – | ? | – | – | · | · | · | ·
O=C(Nc1ncc(-c2ccccc2)c2c1OCC2)C1CCOCC1 | ? | ? | – | – | · | · | · | ·
COC(=O)NC1CCN(c2nccc(Nc3ccc(OC)cc3)n2)CC1 | – | ? | · | · | · | · | · | ·

Source: PubChem (National Center for Advancing Translational Sciences (NCATS))
